An excerpt weighted towards active compounds, which were near 3.8% of everything screened.
Mtb hypoxia inh – inhibitors of hypoxia-regulated fluorescent reporter in Mycobacterium tuberculosis; M. tuberculosis hypoxia-regulated fluorescent reporter, fluorescence; fluorescence inhibition, % (test concentration not listed); actives 0.1% (n = 300,000); AID 1159583; in the data active means fluorescence inhibition mostly above about 23%, no sharp cut-off; inactive means mostly below about 17%
Y pestis TopoI – blocks Yersinia pestis topoisomerase I activity; Y. pestis Topo-I cleavage product accumulation, plate reader; activity, % at 10 µM; actives 0.064% (n = 360,000); AID 504884; in the data active means activity above about 50%, passing the limit was not always enough
GDH-TPI counter-1 – counter-screen for M. tuberculosis FBA inhibitors: GDH-TPI coupled enzymes; GDH-TPI coupled enzyme counterscreen, NADH absorbance; inhibition, % at 4.8 µM; actives 1.2% (n = 360,000); AID 588335; in the data active means inhibition above about 30%;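 further: 0% = DMSO wells and 100% = wells lacking the enzyme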
PrP 5UTR inh – suppresses PrP 5' UTR mRNA reporter expression; actives 0.35% (n = 340,000); AID 488862; cell-based PrP 5' UTR mRNA reporter, plate reader; inhibition, % (concentration not given with the values); in the data active means inhibition above about 52%; further: 0 = median of the neutral control wells
PrPC surface inh – inhibitors of human cell surface prion protein PrPC; actives 0.43% (n = 370,000); P04156; inhibition, % at 13.8 µM; TR-FRET read-out; AID 720596; in the data active means inhibition above about 24%; further: 0% = median of the test wells and 100% = reference compound wells
FBA Mtb inh – Mtb fructose-bisphosphate aldolase inhibition; purified M. tuberculosis FBA, fluorescence read-out; AID 588726; P9WQA3; actives 2.3% (n = 360,000); inhibition, % at 1 µM;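 further: 0% = vehicle and 100% = reference inhibitor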
Target sequence (P9WQA3 whole entry, looked up): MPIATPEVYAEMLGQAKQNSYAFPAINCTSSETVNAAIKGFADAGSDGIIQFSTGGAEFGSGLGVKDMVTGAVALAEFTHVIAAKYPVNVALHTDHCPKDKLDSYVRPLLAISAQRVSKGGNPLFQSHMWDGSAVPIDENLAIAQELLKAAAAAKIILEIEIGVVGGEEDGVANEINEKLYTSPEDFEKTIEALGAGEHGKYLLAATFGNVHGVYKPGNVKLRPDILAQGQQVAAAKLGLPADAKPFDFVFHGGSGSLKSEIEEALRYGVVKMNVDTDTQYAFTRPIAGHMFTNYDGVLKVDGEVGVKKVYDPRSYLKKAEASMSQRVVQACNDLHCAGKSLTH
Mtb FBA confirm – Mtb FBA inhibition, confirmed; shares compounds with FBA Mtb inh; purified M. tuberculosis FBA, fluorescence read-out; inhibition, % at 1 µM; actives 78% (n = 5,600);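 further: 0% = vehicle wells and 100% = reference inhibitor wells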
GDH-TPI counter-2 – inhibits GDH-TPI coupling enzymes, flagging Mtb FBA hits; shares compounds with FBA Mtb inh; GDH-TPI coupled enzyme counterscreen, fluorescence; inhibition, % at 1 µM; actives 81% (n = 5,600); in the data active means inhibition above about 10%
An asterisk follows results filed as active; . = no result shown; + = active, no number. Unless noted, no stated cut-off is given here; in the data, active means inhibition above about 27%; inactive means the rest.

SMILES	Mtb hypoxia inh	Y pestis TopoI	GDH-TPI counter-1	PrP 5UTR inh	PrPC surface inh	FBA Mtb inh	Mtb FBA confirm	GDH-TPI counter-2
COC(=O)c1cn(NC(=O)c2ccc([N+](=O)[O-])c(C)c2)c(=O)c2ccccc12	5	0	3	-2	-7	6	.	.
CCOc1ccc(Cl)cc1CSc1n[nH]c(CC)n1	3	0	1	5	2	35*	5	0
COc1cccc(CN2CCN(Cc3cccc(Oc4ccccc4)c3)CC2)c1OC	4	-5	6	3	-6	37*	3	-5
Cc1cccc(-c2nc(C#N)c(NCC3CCCO3)o2)c1 (stereo unspecified)	12	-4	-8	-17	-1	34*	109*	88*
Cc1coc2c1c(C)cc1oc(=O)c(CC(=O)N[C@@H](CC(C)C)C(=O)O)c(C)c12	3	8	19	-10	7	79*	177*	141*
COc1ccc(C2CC(c3ccc(F)cc3)=NN2c2ccccc2)cc1OC (stereo unspecified)	13	25	-10	-31	10	11	.	.
COc1ccc(-c2coc3cc(O)c(OC)cc3c2=O)cc1	13	5	34*	-25	-6	44*	84*	54*
O=C(C[n+]1ccc(C(=O)NN=Cc2ccc(Cl)cc2Cl)cc1)c1ccccc1	20	.	.	.	.	.	.	.
Cc1csc(NC(=O)CSc2ncnc3ccccc23)n1	6	10	11	-16	18	-1	.	.
CN(C(=O)COC(=O)c1ccccc1NCCO)C1CCS(=O)(=O)C1 (stereo unspecified)	2	0	3	-23	-4	103*	124*	93*
CC(=O)Nc1ccc(CC(=O)O)cc1	.	2	1	-5	-2	-2	.	.
O=C(O)C1=CC(c2ccccc2)CC(OCCCCO)O1 (stereo unspecified)	6	.	.	.	.	.	.	.
Cc1cc2nn(-c3ccc(Cl)cc3)nc2cc1N	.	-5	7	-8	4	41*	111*	97*
CCNC(=O)c1c(O)c2ccccc2[nH]c1=O	0	1	2	-53	-17	48*	180*	141*
CCCN(CC(=O)Nc1ccc(Cl)cc1Cl)C(=O)/C=C/c1cccc([N+](=O)[O-])c1	3	-2	0	-8	3	1	.	.
O=C(COc1cccc(Br)c1)NN=C1CCSC1	13	.	.	.	.	.	.	.
c1coc(-c2cnc3ccccc3n2)c1	.	4	16	.	4	106*	69*	46*
COCCn1nnnc1C(c1ccccc1OC)N1CCN(c2ccccc2)CC1 (stereo unspecified)	.	7	-2	2	-1	40*	60*	41*
Cc1ccc(N2C(N)=NC(N)=NC2(C)C)c(C)c1	.	0	-5	-12	2	0	.	.
Nc1c(C(=O)NCCN2CCOCC2)c2nc3ccccc3nc2n1Cc1ccccc1	-12	15	3	-31	-7	91*	7	3
CN(C)C=Nc1sc2c(c1C(N)=O)CCCC2	8	.	.	.	.	.	.	.
Cc1c(C)c2ccc(OCC(=O)Nc3ccc(CN4CCOCC4)cc3)cc2oc1=O	-6	7	10	-6	7	47*	88*	86*
Nc1cc(C(=O)O)ccc1Nc1ccccc1	12	16	8	-12	-9	91*	126*	113*
CC(=O)c1cc2c(O)c(O)ccc2o1	10	-1	3	-3	3	4	.	.
CCC(C)n1c(O)c(/C=N/Nc2ccccc2)c(=O)[nH]c1=S (stereo unspecified)	3	0	8	-4	4	-5	.	.
SMILES	Mtb hypoxia inh	Y pestis TopoI	GDH-TPI counter-1	PrP 5UTR inh	PrPC surface inh	FBA Mtb inh	Mtb FBA confirm	GDH-TPI counter-2
COCCCNC(=O)CCC(=O)Nc1ccc2nc(N3CCOCC3)cc(C)c2c1	3	2	8	-61	-3	88*	3	-1
Cc1cc(C(=O)NN=Cc2ccc(N3CCOCC3)cc2)c(C)o1	3	.	.	.	.	.	.	.
CC(C)CNC(=S)N(CCN(C)C)Cc1cc2cc3c(cc2[nH]c1=O)OCCO3	0	-1	15	-41	-1	27*	45*	39*
COC(=O)c1ccc(COc2ccc(C=NO)cc2OC)o1	18	.	.	.	.	.	.	.
CC(C)CCCN1C(N(C)C)=NCC1Cc1ccccc1 (stereo unspecified)	10	.	.	.	.	.	.	.
CCOc1ccccc1NC(=O)CSc1nc2nc(-c3cccs3)cc(C(F)(F)F)c2c(=O)[nH]1	-6	9	13	-15	4	58*	73*	50*
O=c1c2c(nc3cc(-c4ccc(F)cc4)[nH]n13)CCC2	.	-3	4	-85	7	38*	119*	81*
O=C(CSc1nc2nc(-c3cccs3)cc(C(F)(F)F)c2c(=O)[nH]1)NCc1ccco1	18	0	7	-16	19	95*	2	-8
CN1CCN(C(=O)c2ccc(-c3cccs3)s2)CC1	.	-4	13	-78	-15	50*	23	18*
Oc1c(Cl)cc(Cl)cc1/C=N/NC(=S)NC1CC2C=CC1C2 (stereo unspecified)	.	8	16	3	3	35*	59*	57*
C[C@@]12C(=O)N(Cc3ccccc3)CC(=O)N1C1c3ccccc3OCC1C2c1ccccc1 (stereo partly specified)	-9	.	.	.	.	.	.	.
Cc1ccc(-c2csc3nc4cc(C(N)=O)ccc4c(=O)n23)cc1	9	3	15	-5	-5	29*	2	-2
O=C(O)COc1ccccc1-c1nc(-c2ccccc2)c(-c2ccccc2)[nH]1	3	-2	6	-13	3	88*	53*	29*
O=c1oc(CCCO)cc2ccc(C#CC3(O)CCCCC3)cc12	8	5	16	-28	9	10	.	.
COc1ccccc1N1CCN(C(=O)CSc2ncnc3scc(-c4ccccc4)c23)CC1	2	27	10	-5	7	-1	.	.
Cc1ccc2cc3cc(C(=O)NCCCN4CC(C)CC(C)C4)oc3nc2c1 (stereo unspecified)	0	9	14	-14	-32	85*	56*	36*
CC(/C=C/c1ccccc1)=NNC(=O)c1cc(C)[nH]n1	7	.	.	.	.	.	.	.
O=C(CN1CCCC1)Nc1ccc(-c2nc3cc(NC(=O)CN4CCCC4)ccc3o2)cc1	3	-2	24	-51	-8	107*	30*	24*
CCN1CCN(C(=S)Nc2cc(C(=O)OC)ccc2C(=O)OC)CC1	1	-4	15	-88	5	31*	135*	115*

Source: PubChem BioAssay (several laboratories)
